# An excerpt weighted towards active compounds, which were near 0.83% of everything screened.
# SRC1 inh – inhibits human SRC1 coactivator; Q15788; HEK293 GAL4-SRC1 luciferase reporter, luminescence; inhibition, % at 3.6 µM; 0.12% of 360,000 active;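 active means inhibition above the campaign mean plus 3 SD, with each screening campaign given its own cutoff, cut at about 60% in these data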;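 further: 0% = DMSO treated cells and 100% = gossypol at 36 µM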
# NCOA3 inh – inhibits human SRC3 coactivator; Q9Y6Q9; HEK293 GAL4-SRC3 luciferase reporter, luminescence; inhibition, % at 3.6 µM; 0.17% of 360,000 active; AID 588352;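 active means inhibition above a per-campaign cutoff, the mean of all compounds plus 3 SD, cut at about 60% in these data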;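 further: 0% = DMSO-treated cells and 100% = gossypol-treated cells at 36 µM; higher means less SRC3-driven luciferase light from the GAL4 reporter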
# Target sequence (Q9Y6Q9 whole entry, looked up, the tested form may be a part): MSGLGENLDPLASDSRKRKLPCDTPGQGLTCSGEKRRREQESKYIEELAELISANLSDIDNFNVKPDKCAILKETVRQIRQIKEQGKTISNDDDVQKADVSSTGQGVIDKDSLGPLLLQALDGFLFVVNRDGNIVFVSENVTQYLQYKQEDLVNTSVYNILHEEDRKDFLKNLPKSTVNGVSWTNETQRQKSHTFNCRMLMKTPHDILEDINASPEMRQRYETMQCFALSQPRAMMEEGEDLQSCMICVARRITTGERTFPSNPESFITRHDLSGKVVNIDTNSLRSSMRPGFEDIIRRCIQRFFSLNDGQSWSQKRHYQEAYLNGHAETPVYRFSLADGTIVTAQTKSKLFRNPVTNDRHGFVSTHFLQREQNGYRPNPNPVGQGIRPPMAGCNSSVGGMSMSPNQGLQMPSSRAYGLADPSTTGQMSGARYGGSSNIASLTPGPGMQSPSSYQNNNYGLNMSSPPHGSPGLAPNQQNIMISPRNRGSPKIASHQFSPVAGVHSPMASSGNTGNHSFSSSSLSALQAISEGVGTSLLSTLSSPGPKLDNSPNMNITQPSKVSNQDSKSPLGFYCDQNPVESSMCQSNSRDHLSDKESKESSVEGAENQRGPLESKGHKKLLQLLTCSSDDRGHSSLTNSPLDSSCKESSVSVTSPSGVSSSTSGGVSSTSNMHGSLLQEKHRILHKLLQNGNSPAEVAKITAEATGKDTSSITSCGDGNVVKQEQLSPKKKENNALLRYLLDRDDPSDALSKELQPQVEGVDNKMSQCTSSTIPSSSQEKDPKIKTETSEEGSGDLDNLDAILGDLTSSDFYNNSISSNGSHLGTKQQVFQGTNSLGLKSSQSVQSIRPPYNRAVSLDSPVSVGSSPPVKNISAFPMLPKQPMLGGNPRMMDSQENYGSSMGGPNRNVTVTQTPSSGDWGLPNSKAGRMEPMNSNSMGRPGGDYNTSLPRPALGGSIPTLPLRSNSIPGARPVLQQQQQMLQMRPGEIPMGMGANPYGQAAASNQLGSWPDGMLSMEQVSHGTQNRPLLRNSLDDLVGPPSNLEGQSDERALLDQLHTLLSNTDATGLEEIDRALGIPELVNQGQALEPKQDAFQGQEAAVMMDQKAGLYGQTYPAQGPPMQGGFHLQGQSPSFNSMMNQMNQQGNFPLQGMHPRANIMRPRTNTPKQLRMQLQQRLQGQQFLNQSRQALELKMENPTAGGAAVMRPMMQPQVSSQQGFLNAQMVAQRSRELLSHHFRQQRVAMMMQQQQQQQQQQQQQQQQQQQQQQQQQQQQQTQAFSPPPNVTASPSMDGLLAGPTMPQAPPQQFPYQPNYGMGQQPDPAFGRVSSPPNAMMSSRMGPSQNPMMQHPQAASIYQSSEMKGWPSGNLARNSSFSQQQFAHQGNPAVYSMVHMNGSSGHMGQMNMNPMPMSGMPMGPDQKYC
# Gli-Sufu antag – Gli-Sufu pathway antagonism; Sufu-KO-LIGHT fibroblasts, Gli luciferase reporter luminescence; inhibition, % at 5 µM; 0.74% of 340,000 active;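 active means inhibition above about 55%, limit read from the data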;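 further: 0% = DMSO-treated cells and 100% = wells with medium but no cells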
# LRH-1 inv ag – inverse agonists of human LRH-1 (NR5A2); HEK293T StAR-luciferase reporter, LRH-1 transfected, 24 h; inhibition, % at 3.6 µM; 0.13% of 360,000 active;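 active means inhibition above the mean inhibition of all tested compounds plus 3 SD, cut at about 73% in these data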;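 further: 0% = DMSO wells and 100% = reporter-only cells lacking LRH-1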
# SRC2 inh – human SRC2 (NCOA2) inhibition; Q15596; 0.17% of 370,000 active; HEK293 GAL4-SRC2 luciferase reporter, luminescence; inhibition, % at 9 µM;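 active means inhibition above the mean inhibition of all tested compounds plus 3 SD, set per campaign, cut at about 52% in these data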;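 further: 0% = DMSO treated cells and 100% = cells given Gossypol at 36 µM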
# * = called active by the depositor; . = no result shown.
SMILES,SRC1 inh,NCOA3 inh,Gli-Sufu antag,LRH-1 inv ag,SRC2 inh
C=CC1C[N+]2(C)CCC1CC2C(O)c1ccnc2ccccc12 (centres undefined),.,.,.,.,-32
CCCC(=O)c1cc(CP(=O)(OCC)OCC)oc1C,4,15,-1,-7,-14
O=C1/C(=C/c2ccccc2)C[C@@]2(O)[C@H]3Cc4ccc(O)c5c4[C@@]2(CCN3CC2CC2)C1O5 (some centres undefined),86*,83*,-16,84*,.
CN1C2CCC1/C(=C/c1ccccn1)C(=O)/C2=C\c1ccccn1,-51,50,48,3,65*
COc1ccc(Cc2cn(C)c(N)n2)cc1,.,.,.,.,-9
O=C(NCCN1CCC2(CC1)C(=O)NCN2c1ccccc1)c1cccc(F)c1,.,.,.,.,-3
c1ccc(-c2cc(-c3ccccc3)[n+](-c3ccccc3)c(-c3ccccc3)c2)cc1,35,66*,73*,57,17
CCOC(=O)C1=C(C(=O)OCC)C2(c3ccccc3)c3ccccc3C1(C)N2C (centres undefined),.,.,.,.,-11
C[C@@H]1O[C@@H](O[C@H]2C[C@@H](O)[C@]3(CO)[C@H]4[C@H](O)C[C@]5(C)[C@@H](C6=CC(=O)OC6)CC[C@]5(O)[C@@H]4CC[C@]3(O)C2)[C@H](O)[C@H](O)[C@H]1O,88*,93*,-1,103*,.
CC12CC[C@H]3[C@@H](CCC4(O)C[C@H](O)CCC34/C=N/NC(=O)c3ccccc3Cl)C1(O)CCC2C1=CC(=O)OC1 (some centres undefined),8,11,-12,-1,-19
COC1CCC(OC2CC(C3(C)CCC4(CC(O)C(C)C(C(C)/C=C(\C)C(=O)C(C)CC(C)C(=O)O)O4)O3)OC3(OC(C4OC(O)(CO)C(C)CC4C)CC3C)C2C)OC1C (centres undefined),-24,10,77*,7,-2
O=C(NCCN1CCC2(CC1)C(=O)NCN2c1ccccc1)c1cccnc1Cl,.,.,.,.,-8
C[C@H]1O[C@@H](O[C@H]2[C@@H](O)C[C@H](O[C@H]3[C@@H](O)C[C@H](O[C@H]4CC[C@@]5(C)[C@H](CC[C@@H]6[C@@H]5CC[C@]5(C)[C@@H](C7=CC(=O)OC7)CC[C@]65O)C4)O[C@@H]3C)O[C@@H]2C)C[C@H](O)[C@@H]1O,.,.,7,.,.
CC(=O)OC1CC(OC2C(O)CC(OC3C(O)CC(OC4CCC5(C)C(CCC6C5CCC5(C)C(C7=CC(=O)OC7)C(O)CC65O)C4)OC3C)OC2C)OC(C)C1OC1OC(CO)C(O)C(O)C1O (centres undefined),84*,82*,-1,98*,38
C[C@]12CC[C@H]3[C@@H](CC[C@]4(O)C[C@@H](O)CC[C@]34C=O)[C@@]1(O)CC[C@@H]2C1=CC(=O)OC1,71*,82*,0,102*,53*
CCCCN=C[C@]12CCC(O)CC1(O)CCC1[C@@H]2CC[C@]2(C)[C@H](C3C=CC(=O)O3)CCC12O (some centres undefined),78*,80*,1,97*,42
C[C@H]1CCC/C=C/[C@@H]2C[C@H](O)C[C@H]2[C@@H](O)/C=C/C(=O)O1,18,57,86*,61,23
Cc1cc(O)c2c(c1)C(=O)[C@@]13C(=C2O)C(=O)[C@H]2C(O)[C@@H]1[C@H]1C(O)[C@@H]3C(=O)C3=C(O)c4c(O)cc(C)cc4C(=O)[C@@]312 (some centres undefined),.,.,.,.,-14
O=C(NC1CN2CCC1CC2)c1ccc(Cl)cc1 (centres undefined),.,.,.,.,7
COC1=CC(=O)[C@]2(C=C1OC)OC[C@@H]1Oc3c(ccc4c3C=CC(C)(C)O4)C(=O)[C@@H]12,.,.,85*,.,1
CC1OC(OC2C(O)CC(OC3C(O)CC(OC4CCC5(C)C(CCC6C5CCC5(C)C(C7=CC(=O)OC7)C(O)CC65O)C4)OC3C)OC2C)CC(O)C1O (centres undefined),35,49,6,35,9
Cc1ccc(-c2cc(-c3ccc(C)cc3)[n+](-c3ccccc3)c(-c3ccc(C)cc3)c2)cc1,65*,79*,91*,93*,.
COC(=O)C1C(c2ccccc2)CC2CCC1N2C (centres undefined),.,.,.,.,-1
Cc1ccc(OC(=O)N(C)C[C@@H]2OCc3ccccc3-c3c(n(C)c4ccccc34)C(=O)N([C@H](C)CO)C[C@H]2C)cc1,.,.,.,.,11
COC(=O)C[C@]1(C(=O)OC)CN(C#N)N(c2ccc(Cl)cc2)C12c1ccccc1-c1ccccc12,2,67*,38,45,91*
SMILES,SRC1 inh,NCOA3 inh,Gli-Sufu antag,LRH-1 inv ag,SRC2 inh
CC12CCC3C(CCC4(O)CC(O)CCC34C=O)C1(O)CCC2C1=CC(=O)OC1 (centres undefined),65*,65*,4,96*,37
O=c1c2ccccc2nc(/C=C/c2ccc([N+](=O)[O-])o2)n1-c1ccc(O)cc1,-58,10,75*,10,2
Cc1ccccc1-n1c(/C=C/c2ccccn2)nc2ccccc2c1=O,12,-5,6,47,30
CCOP(=O)(OCC)C1(O)C(=O)Nc2ccccc21 (centres undefined),1,1,-10,25,13
COc1ccccc1N,.,.,.,.,-12
O=[N+]([O-])c1ccc(N2CCOCC2)c2c1no[n+]2[O-],78*,91*,.,92*,97*
N#CC1c2ccccc2-n2nncc2CN1Cc1cc(Cl)cc(Cl)c1 (centres undefined),83*,91*,25,93*,86*
C=CCN1CC[C@]23c4c5ccc(O)c4OC2C(=O)CC[C@@]3(O)[C@H]1C5 (some centres undefined),.,.,.,.,-1
CC1=C(O)C(=O)C=C2C1=CC=C1C2(C)CCC2(C)C3CC(C)(C(=O)O)CCC3(C)CCC12C (centres undefined),1,-9,22,93*,-35
C[C@H]1C[C@@H](C)C(=O)[C@@H]([C@H](O)CC2CC(=O)NC(=O)C2)C1,92*,93*,53,103*,72*
COC(=O)[C@]12OC[C@]34C([C@@H](O)[C@@H]1O)[C@]1(C)CC(=O)C(O)=C(C)[C@@H]1C[C@H]3OC(=O)[C@H](O)[C@@H]24 (some centres undefined),81*,69*,33,99*,61*
CC(=O)N1c2ccccc2C(c2ccccc2)=NCC1C(=O)NC1CCCCC1 (centres undefined),.,.,.,.,11
CC1C2Cc3ccc(O)cc3C1(C)CCN2CC1CC1 (centres undefined),.,.,.,.,-15
Cc1cc(N2CCNC[C@H]2C)ccc1N1CC[C@@H](O)C1,.,.,.,.,-25
COc1ccc2c(c1)/C(=C/c1cnc[nH]1)C(=O)N2,25,29,-23,82*,-4
Cc1ccc2nc(-c3ccc(CN4CCC(n5c(=O)[nH]c6cc(Cl)ccc65)CC4)cc3)c(-c3ccccc3)nc2c1,.,.,.,.,-3
CC(C)(C)c1cc(C=C(C#N)C#N)cc(C(C)(C)C)c1O,61,81*,88*,76*,-3
CCCCCCCCCCCCCCCC[N+](C)(C)C,5,12,62*,17,2
C=CCN1C[C@H](C)N(C(c2ccc(C(=O)N(CC)CC)cc2)c2cccc(OC)c2)CC1C (some centres undefined),.,.,.,.,-21
C[C@]12CCC3C(CCC4=CC(O)CC[C@@]43/C=N/O)C1(O)CCC2C1=CC(=O)OC1 (some centres undefined),78*,71*,-2,98*,50
COc1ccc(CN2Cc3cnnn3-c3ccccc3C2C#N)cc1 (centres undefined),23,46,-6,36,43
COc1ccc2nc(-c3ccc(CN4CCC(n5c(=O)[nH]c6cc(Cl)ccc65)CC4)cc3)c(-c3ccccc3)nc2c1,.,.,.,.,-3
